# What was measured:
# [1] = molecular target: DDX1 (UniProt Q92499); test: cross-linking mass spectrometry; conditions: DSS, purified complex
# [2] = molecular target: RTCB (UniProt Q9Y3I0); test: cross-linking mass spectrometry; conditions: DSS, purified complex
# Sequence of RTCB (Q9Y3I0 whole entry): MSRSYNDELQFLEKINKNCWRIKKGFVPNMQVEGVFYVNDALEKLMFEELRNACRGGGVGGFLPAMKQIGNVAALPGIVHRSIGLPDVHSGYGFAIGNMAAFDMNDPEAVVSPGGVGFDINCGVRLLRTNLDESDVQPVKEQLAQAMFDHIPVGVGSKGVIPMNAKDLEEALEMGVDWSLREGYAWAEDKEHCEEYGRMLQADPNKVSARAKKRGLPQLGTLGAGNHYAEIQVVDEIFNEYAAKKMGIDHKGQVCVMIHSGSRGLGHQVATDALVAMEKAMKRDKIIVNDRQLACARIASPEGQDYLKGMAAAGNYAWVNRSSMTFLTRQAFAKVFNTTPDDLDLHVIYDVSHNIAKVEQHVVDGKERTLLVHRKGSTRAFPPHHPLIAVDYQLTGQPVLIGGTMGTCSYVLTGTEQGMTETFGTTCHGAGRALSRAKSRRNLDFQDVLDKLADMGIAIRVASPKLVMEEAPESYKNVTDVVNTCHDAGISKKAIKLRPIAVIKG
# Sequence of FAM98B (Q52LJ0 whole entry): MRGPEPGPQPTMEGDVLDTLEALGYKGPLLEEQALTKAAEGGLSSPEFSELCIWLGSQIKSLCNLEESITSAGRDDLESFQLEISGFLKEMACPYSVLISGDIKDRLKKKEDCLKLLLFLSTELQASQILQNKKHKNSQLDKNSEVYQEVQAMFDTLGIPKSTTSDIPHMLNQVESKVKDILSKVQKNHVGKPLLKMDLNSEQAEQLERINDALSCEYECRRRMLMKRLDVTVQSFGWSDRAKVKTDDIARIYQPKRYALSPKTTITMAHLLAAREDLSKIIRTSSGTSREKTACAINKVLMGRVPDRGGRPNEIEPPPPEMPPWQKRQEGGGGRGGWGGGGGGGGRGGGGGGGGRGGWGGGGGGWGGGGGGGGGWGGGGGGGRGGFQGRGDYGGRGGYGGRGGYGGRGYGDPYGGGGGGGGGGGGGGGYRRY
# Sequence of DDX1 (Q92499 whole entry): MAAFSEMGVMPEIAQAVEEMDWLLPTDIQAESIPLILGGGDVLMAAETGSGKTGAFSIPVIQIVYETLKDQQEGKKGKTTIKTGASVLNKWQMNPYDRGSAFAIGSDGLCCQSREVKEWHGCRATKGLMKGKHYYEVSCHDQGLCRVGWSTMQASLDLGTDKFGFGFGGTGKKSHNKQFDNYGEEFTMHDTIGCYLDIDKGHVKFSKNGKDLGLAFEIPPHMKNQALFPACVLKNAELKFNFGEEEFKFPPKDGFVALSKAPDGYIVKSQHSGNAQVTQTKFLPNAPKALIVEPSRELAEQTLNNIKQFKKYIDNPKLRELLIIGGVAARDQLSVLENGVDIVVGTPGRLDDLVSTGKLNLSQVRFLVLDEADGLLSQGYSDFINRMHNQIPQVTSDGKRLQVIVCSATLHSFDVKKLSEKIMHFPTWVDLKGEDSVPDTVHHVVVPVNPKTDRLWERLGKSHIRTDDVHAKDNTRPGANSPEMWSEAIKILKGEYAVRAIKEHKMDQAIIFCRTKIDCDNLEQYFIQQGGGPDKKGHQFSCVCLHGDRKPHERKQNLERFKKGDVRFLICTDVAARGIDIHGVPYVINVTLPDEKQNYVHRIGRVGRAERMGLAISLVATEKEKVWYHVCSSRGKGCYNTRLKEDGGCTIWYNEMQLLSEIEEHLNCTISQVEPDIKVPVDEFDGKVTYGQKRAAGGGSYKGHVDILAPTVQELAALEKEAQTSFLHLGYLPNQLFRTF
substance,measurement,setting,value
"FAM98B, Q52LJ0",cross-linked residues,[1],K245 - K693
same,cross-linked residues,[2],K280 - K245

# Reference: paper PMC8668186, “Molecular architecture of the human tRNA ligase complex” (eLife, 2021)
